# Experimental data from the supplement of paper PMC10849652.
# Targets with a hit are over-represented here; the source holds about 8,800 in all. About 0.5% of all pairs of compound and target were hits. Values without a mark were called inactive.
# Assays:
# Assay in all cases: log2 fold change, soluble protein after heating vs DMSO (PISA); higher = thermal stabilisation; K562 lysate, 10 uM; active = over 0.2 and 3.5 SD of the protein, either way, in both replicates (recomputed)
# vemurafenib = compound: CCCS(=O)(=O)Nc1ccc(F)c(C(=O)c2c[nH]c3ncc(-c4ccc(Cl)cc4)cc23)c1F [vemurafenib]
# Procedure, shortened: (§1)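 Following dounce homogenisation of K562 pellets in PBS pH 7.4 with 1 mM MgCl2, crude extract at 1 mg/mL protein was incubated for 30 min with 10 μM compound. Aliquots were then heated for 3 min over 48°C-58°C and pooled, NP-40 was added to 0.5% at 4°C, and soluble protein was recovered as the supernatant at 21,000xg for 90 min. Channel-sum-equalised TMTpro 16plex LC-MS/MS quantified this protein. Each value, from duplicates, is a log-two fold change in thermal stability relative to solvent controls.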
# [1] = compound: CCCS(=O)(=O)Nc1ccc(F)c(C(=O)c2c[nH]c3ncc(Cl)cc23)c1F
# Procedure, shortened: as §1
# barasertib = compound: CCN(CCCOc1ccc2c(Nc3cc(CC(=O)Nc4cccc(F)c4)[nH]n3)ncnc2c1)CCOP(=O)(O)O [barasertib]
# Procedure, shortened: as §1
# [2] = compound: CC[C@@H]1C(=O)N(C)c2cnc(Nc3ccc(C(=O)NC4CCN(C)CC4)cc3OC)nc2N1C1CCCC1
# Procedure, shortened: as §1
# volasertib = compound: CC[C@@H]1C(=O)N(C)c2cnc(Nc3ccc(C(=O)N[C@H]4CC[C@H](N5CCN(CC6CC6)CC5)CC4)cc3OC)nc2N1C(C)C [volasertib]
# Procedure, shortened: as §1
# [3] = compound: CCn1c(C(=O)N(C2CC2)C2CC2)cc2c3c(ncn3C)c(Nc3cc(C)n(C)n3)nc21
# Procedure, shortened: as §1
# [4] = compound: CCn1cc(-c2ccnc3[nH]c(-c4cccc(CN(C)C)c4)cc23)c(-c2ccc(NC(=O)N(C)C)cc2)n1
# Procedure, shortened: as §1
# [5] = compound: CN1CCC(CNc2ccc3ncc(-c4cccc(OC(F)(F)F)c4)n3n2)CC1
# Procedure, shortened: as §1
# saracatinib = compound: CN1CCN(CCOc2cc(OC3CCOCC3)c3c(Nc4c(Cl)ccc5c4OCO5)ncnc3c2)CC1 [saracatinib]
# Procedure, shortened: as §1
# sotrastaurin = compound: CN1CCN(c2nc(C3=C(c4c[nH]c5ccccc45)C(=O)NC3=O)c3ccccc3n2)CC1 [sotrastaurin]
# Procedure, shortened: as §1
# alvocidib = compound: CN1CC[C@H](c2c(O)cc(O)c3c(=O)cc(-c4ccccc4Cl)oc23)[C@H](O)C1 [alvocidib]
# Procedure, shortened: as §1
# Tubastatin A = compound: CN1CCc2c(c3ccccc3n2Cc2ccc(C(=O)NO)cc2)C1 [Tubastatin A]
# Procedure, shortened: as §1
# [6] = compound: CNC(=O)C1=CC=CC=C1NC2=NC(=NC=C2Cl)NC3=C(C=C(C=C3)N4CCOCC4)OC
# Procedure, shortened: as §1
# defactinib = compound: CNC(=O)c1ccc(Nc2ncc(C(F)(F)F)c(NCc3nccnc3N(C)S(C)(=O)=O)n2)cc1 [defactinib]
# Procedure, shortened: as §1
# [7] = compound: CNc1nc(-c2ccc3c(N)n[nH]c3c2)cc(N2C[C@@H](C(=O)NC3CCCCC3)CC[C@H]2C)n1
# Procedure, shortened: as §1
# encorafenib = compound: COC(=O)N[C@@H](C)CNc1nccc(-c2cn(C(C)C)nc2-c2cc(Cl)cc(NS(C)(=O)=O)c2F)n1 [encorafenib]
# Procedure, shortened: as §1
# [8] = compound: COC(=O)[C@H](CCSC)NC(=O)C1=C(C=C(C=C1)NC[C@H](CS)N)C2=CC=CC=C2
# Procedure, shortened: as §1
# alisertib = compound: COc1cc(Nc2ncc3c(n2)-c2ccc(Cl)cc2C(c2c(F)cccc2OC)=NC3)ccc1C(=O)O [alisertib]
# Procedure, shortened: as §1
# [9] = compound: COc1cc2nc(-c3cc(F)ccc3O)nc(N[C@@H]3CNC[C@H]3C(C)(C)O)c2cc1OC
# Procedure, shortened: as §1
# gefitinib = compound: COc1cc2ncnc(Nc3ccc(F)c(Cl)c3)c2cc1OCCCN1CCOCC1 [gefitinib]
# Procedure, shortened: as §1
# Sequence of UniProt Q70CQ2 (Q70CQ2 whole entry, looked up): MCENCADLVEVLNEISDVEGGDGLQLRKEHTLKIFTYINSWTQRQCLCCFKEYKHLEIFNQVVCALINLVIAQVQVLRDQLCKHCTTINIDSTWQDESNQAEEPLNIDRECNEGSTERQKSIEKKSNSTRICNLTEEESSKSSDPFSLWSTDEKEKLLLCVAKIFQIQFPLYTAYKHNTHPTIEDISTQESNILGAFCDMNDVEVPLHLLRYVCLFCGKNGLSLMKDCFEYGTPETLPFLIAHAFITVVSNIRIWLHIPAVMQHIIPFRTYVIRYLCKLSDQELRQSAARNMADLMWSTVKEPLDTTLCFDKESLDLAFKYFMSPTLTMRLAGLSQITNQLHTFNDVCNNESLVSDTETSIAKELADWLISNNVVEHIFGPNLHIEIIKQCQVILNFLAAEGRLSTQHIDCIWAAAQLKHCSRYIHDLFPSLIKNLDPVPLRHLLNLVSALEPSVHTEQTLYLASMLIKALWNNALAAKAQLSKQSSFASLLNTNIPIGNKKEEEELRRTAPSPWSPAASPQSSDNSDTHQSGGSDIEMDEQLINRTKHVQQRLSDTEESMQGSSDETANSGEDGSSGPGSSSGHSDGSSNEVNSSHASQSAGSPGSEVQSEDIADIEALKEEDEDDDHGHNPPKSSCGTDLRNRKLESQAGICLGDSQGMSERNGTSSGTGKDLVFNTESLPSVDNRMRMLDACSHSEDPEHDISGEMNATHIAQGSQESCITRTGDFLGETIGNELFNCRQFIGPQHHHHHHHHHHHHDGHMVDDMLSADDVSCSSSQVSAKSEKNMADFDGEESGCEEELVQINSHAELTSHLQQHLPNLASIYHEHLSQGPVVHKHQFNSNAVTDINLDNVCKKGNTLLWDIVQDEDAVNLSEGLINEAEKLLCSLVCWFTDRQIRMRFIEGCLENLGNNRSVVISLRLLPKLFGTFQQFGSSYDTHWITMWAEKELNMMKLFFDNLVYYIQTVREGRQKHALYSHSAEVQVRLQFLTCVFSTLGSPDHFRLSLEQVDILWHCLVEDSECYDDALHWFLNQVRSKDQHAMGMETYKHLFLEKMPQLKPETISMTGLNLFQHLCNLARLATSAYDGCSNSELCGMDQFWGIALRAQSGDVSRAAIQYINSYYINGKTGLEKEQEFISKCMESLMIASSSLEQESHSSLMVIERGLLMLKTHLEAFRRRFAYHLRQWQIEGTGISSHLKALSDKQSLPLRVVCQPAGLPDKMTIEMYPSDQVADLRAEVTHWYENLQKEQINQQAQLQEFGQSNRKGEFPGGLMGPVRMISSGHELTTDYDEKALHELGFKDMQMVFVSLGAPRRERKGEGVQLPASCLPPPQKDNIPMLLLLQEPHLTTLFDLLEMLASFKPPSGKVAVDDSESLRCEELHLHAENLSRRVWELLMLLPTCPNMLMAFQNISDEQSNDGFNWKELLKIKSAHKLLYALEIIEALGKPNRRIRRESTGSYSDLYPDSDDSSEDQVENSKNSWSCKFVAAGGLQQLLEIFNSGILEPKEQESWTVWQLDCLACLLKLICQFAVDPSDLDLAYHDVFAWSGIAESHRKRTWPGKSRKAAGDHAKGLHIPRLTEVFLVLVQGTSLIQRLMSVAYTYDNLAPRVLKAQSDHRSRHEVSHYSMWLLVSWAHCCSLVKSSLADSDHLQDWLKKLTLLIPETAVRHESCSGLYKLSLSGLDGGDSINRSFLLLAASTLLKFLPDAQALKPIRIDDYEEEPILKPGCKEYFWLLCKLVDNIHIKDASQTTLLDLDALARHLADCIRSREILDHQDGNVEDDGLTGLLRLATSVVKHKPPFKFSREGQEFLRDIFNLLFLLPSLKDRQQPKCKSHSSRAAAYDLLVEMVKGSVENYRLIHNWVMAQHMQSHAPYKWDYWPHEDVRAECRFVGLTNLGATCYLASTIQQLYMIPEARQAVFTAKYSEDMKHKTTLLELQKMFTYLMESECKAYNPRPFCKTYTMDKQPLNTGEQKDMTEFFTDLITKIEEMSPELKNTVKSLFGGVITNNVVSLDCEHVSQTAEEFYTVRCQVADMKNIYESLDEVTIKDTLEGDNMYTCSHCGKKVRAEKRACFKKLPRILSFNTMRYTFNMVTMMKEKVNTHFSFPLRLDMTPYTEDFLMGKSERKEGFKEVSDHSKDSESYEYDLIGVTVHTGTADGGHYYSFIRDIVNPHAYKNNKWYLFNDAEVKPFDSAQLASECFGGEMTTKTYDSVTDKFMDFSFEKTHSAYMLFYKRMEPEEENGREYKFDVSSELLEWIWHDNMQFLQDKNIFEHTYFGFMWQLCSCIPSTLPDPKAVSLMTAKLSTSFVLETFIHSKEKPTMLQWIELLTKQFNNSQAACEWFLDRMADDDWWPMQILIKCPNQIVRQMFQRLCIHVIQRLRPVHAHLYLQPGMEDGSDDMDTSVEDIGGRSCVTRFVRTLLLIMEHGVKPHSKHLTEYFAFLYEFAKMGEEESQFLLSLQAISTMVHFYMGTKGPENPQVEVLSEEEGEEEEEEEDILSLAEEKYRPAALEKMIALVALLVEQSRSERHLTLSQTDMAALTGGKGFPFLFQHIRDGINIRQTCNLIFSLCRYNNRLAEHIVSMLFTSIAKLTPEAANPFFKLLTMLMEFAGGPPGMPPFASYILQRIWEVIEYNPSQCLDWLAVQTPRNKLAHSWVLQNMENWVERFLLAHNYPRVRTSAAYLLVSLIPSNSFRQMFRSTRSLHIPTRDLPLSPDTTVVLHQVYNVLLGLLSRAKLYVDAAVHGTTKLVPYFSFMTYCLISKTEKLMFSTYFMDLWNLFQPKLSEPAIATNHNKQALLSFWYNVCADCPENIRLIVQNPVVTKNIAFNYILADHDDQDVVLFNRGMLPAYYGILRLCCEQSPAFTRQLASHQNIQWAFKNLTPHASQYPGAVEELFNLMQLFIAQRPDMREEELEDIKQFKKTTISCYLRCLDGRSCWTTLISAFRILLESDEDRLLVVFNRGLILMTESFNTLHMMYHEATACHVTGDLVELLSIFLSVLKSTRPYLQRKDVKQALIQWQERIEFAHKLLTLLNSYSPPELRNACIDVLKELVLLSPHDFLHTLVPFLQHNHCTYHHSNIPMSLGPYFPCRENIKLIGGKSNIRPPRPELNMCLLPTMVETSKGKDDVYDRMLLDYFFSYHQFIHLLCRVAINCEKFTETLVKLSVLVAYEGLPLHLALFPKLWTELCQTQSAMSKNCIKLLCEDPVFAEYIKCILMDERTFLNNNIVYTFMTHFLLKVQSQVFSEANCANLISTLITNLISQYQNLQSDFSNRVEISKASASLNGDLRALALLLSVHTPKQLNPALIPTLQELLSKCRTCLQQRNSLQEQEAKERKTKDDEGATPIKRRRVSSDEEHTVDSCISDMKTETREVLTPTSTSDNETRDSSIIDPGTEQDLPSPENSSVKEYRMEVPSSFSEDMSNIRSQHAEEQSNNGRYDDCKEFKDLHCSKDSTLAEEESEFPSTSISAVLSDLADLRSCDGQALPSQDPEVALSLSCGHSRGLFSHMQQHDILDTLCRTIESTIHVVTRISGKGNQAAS
# Sequence of UniProt Q9UBK9 (Q9UBK9 whole entry, looked up): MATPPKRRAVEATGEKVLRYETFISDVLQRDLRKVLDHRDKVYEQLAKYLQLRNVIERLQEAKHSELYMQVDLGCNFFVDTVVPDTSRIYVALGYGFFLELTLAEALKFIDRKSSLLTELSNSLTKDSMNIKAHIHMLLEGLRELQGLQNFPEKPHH
# Sequence of UniProt Q86U90 (Q86U90 whole entry, looked up): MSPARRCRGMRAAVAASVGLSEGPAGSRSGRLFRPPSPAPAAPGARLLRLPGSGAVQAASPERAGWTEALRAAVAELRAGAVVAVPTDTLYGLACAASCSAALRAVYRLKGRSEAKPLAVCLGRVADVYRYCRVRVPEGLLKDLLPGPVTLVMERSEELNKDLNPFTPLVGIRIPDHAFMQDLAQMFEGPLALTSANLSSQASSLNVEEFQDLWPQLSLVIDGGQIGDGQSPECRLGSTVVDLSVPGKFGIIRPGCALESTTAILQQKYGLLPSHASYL
# Sequence of UniProt P27348 (P27348 whole entry, looked up): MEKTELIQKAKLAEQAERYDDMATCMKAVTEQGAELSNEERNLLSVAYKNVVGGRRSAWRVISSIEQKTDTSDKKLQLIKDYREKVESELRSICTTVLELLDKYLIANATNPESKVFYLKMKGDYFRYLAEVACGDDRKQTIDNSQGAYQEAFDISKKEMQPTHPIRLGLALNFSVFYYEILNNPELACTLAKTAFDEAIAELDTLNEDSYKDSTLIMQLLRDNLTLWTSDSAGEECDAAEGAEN
# Sequence of UniProt Q9NQZ2 (Q9NQZ2 whole entry, looked up): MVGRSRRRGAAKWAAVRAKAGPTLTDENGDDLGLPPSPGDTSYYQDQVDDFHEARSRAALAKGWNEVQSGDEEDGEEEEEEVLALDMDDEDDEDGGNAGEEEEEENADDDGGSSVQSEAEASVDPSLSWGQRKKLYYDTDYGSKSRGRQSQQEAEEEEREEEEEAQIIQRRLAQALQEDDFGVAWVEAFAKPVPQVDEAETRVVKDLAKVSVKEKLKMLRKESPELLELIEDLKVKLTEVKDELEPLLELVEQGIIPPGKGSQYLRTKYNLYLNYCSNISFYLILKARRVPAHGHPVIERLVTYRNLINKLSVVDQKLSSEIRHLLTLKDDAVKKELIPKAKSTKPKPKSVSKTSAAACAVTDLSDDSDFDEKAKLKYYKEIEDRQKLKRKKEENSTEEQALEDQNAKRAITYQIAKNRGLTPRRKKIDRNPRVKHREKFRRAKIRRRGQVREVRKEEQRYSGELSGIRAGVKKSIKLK
# Sequence of UniProt A8MPS7 (A8MPS7 whole entry, looked up): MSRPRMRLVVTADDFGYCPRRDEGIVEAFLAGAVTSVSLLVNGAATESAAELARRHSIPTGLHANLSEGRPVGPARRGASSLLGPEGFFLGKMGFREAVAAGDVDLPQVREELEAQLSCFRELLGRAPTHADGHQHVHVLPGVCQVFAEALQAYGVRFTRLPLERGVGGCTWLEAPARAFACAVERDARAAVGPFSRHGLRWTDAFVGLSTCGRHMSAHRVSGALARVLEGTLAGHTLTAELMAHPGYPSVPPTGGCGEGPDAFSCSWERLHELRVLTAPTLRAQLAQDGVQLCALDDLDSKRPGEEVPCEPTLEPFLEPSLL
Target,log2 fold change (vemurafenib),log2 fold change [1],log2 fold change (barasertib),log2 fold change [2],log2 fold change (volasertib),log2 fold change [3],log2 fold change [4],log2 fold change [5],log2 fold change (saracatinib),log2 fold change (sotrastaurin),log2 fold change (alvocidib),log2 fold change (Tubastatin A),log2 fold change [6],log2 fold change (defactinib),log2 fold change [7],log2 fold change (encorafenib),log2 fold change [8],log2 fold change (alisertib),log2 fold change [9],log2 fold change (gefitinib)
UXT isoform 2 (UniProt Q9UBK9),-0.023,0,0.056,0.321 (active),-0.004,-0.088,-0.05,0.032,0.053,0.001,-0.038,0.081,0.015,0.069,0.574 (active),-0.081,0.025,-0.041,0.038,0.04
YRDC (UniProt Q86U90),0.03,0.093,0.019,0.04,-0.005,-0.045,-0.019,0.089,-0.043,-0.002,0.015,-0.006,0.044,-0.023,0.043,0.003,-0.1,-0.014,-0.004,-0.001
USP34 (UniProt Q70CQ2),0.006,0.039,0.048,-0.054,-0.052,0.014,0.027,-0.079,0.026,-0.008,0.035,-0.045,0.009,0.006,-0.014,0.033,0.09,0,0.017,0.013
WDR7 (UniProt Q9Y4E6),-0.005,-0.035,-0.019,-0.041,-0.057,0.029,-0.007,0.047,-0.018,0.01,-0.008,0.008,0,-0.025,0.026,0.092,-0.055,-0.007,-0.01,-0.025
YWHAQ (UniProt P27348),-0.029,0.009,-0.023,0.025,0.023,-0.003,0.625 (active),-0.092,-0.012,-0.047,0.16,-0.021,-0.006,0,0.023,-0.025,-0.045,-0.014,0.008,-0.06
VAV3 isoform 4 (UniProt Q9UKW4),0.059,-0.004,0.049,-0.001,-0.017,-0.291,-0.512,0.177,-0.15,0.001,-0.305,-0.202,0.032,-0.295,0.053,0,0.049,-0.004,0.054,0.036
YDJC (UniProt A8MPS7),-0.022,0.006,0.017,0.01,-0.038,-0.063,0.012,0.055,0.024,0.008,-0.039,0.052,0.014,-0.026,0.014,-0.025,-0.036,0.035,0.007,-0.02
UTP3 (UniProt Q9NQZ2),0.004,0.012,0.058,-0.009,-0.011,-0.047,0,-0.02,0.011,0.05,0.04,-0.022,-0.047,0.151,0.089,0.05,0.005,-0.042,-0.002,-0.017
